Target: Cyclin-dependent kinase 2/cyclin A (Homo sapiens) (UniProt P24941+P20248+P78396)
Settings: at 10 µM

| Compound | residual activity |
| --- | --- |
| COc1cc2ncnc(Nc3ccc(NC(=O)c4ccccc4)cc3)c2cc1OC | 93% |
| CC#CC(=O)Nc1cc2c(Nc3ccc(F)c(Cl)c3)ncnc2cn1 | 85% |
| Cc1nc(-c2ccccc2)c(-c2ccncc2)o1 | 92% |
| Ic1cccc(CSc2nnc(-c3ccncc3)o2)c1 | 68% |
| N#CC(C#N)=C(N)/C(C#N)=C/c1ccc(O)cc1 | 88% |
| COc1ccc(OC)c2c(=S)c3ccccc3[nH]c12 | 80% |
| Cc1cc2ncc(-c3ccccc3)nc2cc1C | 82% |
| O=C(Nc1cccc(Nc2cc(Nc3cccc(C(F)(F)F)c3)ncn2)c1)C1CC1 | 71% |
| Cc1cccc(-c2[nH]c(C(C)(C)C)nc2-c2ccc3c(c2)OCO3)n1 | 103% |
| N#CCCc1ccc2c(c1)-c1[nH]c3ccc([N+](=O)[O-])cc3c1CC(=O)N2 | 1% |

Target: T1, Cyclin-dependent kinase 2/cyclin E (Homo sapiens) (UniProt P24864+P24941+O96020)
Settings: at 1 µM

| Compound | residual activity |
| --- | --- |
| CC[n+]1c(/C=C/N(C)c2ccccc2)n(-c2ccccc2)c2ccc(-c3nc4ccccc4s3)cc21 | 101% |
| CCC(=O)Nc1ccc2ncnc(Nc3cccc(Br)c3)c2c1 | 106% |
| COc1cc2ncnc(Nc3ccc(O)c(Br)c3)c2cc1OC | 102% |
| O=C1NC(=O)c2c1c1c3ccccc3[nH]c1c1[nH]c3cc(Br)ccc3c21 | 63% |
| Nc1ccc2ncnc(NCCc3ccc(Oc4ccccc4)cc3)c2c1 | 98% |
| Cc1cc(Nc2nc(-c3ccccc3)nc3ccccc23)n[nH]1 | 70% |
| Oc1c2ccccc2c2c3c(cccc13)N=N2 | 8% |
| CC(=O)c1ccc(N2CCOCC2)cc1O | 104% |
| CCN(CC)C(=O)c1ccc(Nc2nc(OCC3CCCCC3)c3nc[nH]c3n2)cc1 | 52% |
| Nc1nc(Nc2ccc(S(N)(=O)=O)cc2)nn1C(=S)Nc1c(F)cccc1F | -1% |
| Oc1ccc(Nc2nc(-c3ccc(Cl)cc3)cs2)cc1 | 100% |
| CNc1cc2c(Nc3cccc(Br)c3)ncnc2cn1 | 105% |
| COc1cc2ncnc(Nc3ccc(Oc4ccccc4)cc3)c2cc1OC | 106% |
| O=C(O)c1ccc2c3c1cccc3c(=O)n1c3ccccc3nc21 | 99% |
| Cc1nc2cc3nc(-c4cccs4)cnc3cc2n1C | 115% |
| N#C/C(=C(\N)Sc1ccc(N)cc1)c1ccccc1C(F)(F)F | 97% |
| COc1cc2ncnc(Nc3ccc(NC(=O)c4ccccc4)cc3)c2cc1OC | 104% |
| Cc1nc(-c2ccccc2)c(-c2ccncc2)o1 | 104% |
| Ic1cccc(CSc2nnc(-c3ccncc3)o2)c1 | 41% |
| Cc1cncc2cccc(S(=O)(=O)N3CCCN(C(=O)CN)C[C@H]3C)c12 | 97% |
| COc1ccc(OC)c2c(=S)c3ccccc3[nH]c12 | 85% |
| Cc1cc2ncc(-c3ccccc3)nc2cc1C | 100% |
| O=C(Nc1cccc(Nc2cc(Nc3cccc(C(F)(F)F)c3)ncn2)c1)C1CC1 | 99% |
| N#CCCc1ccc2c(c1)-c1[nH]c3ccc([N+](=O)[O-])cc3c1CC(=O)N2 | 1% |

Target: T1, Cyclin-dependent kinase 2/cyclin E (Homo sapiens)
Settings: at 10 µM

| Compound | residual activity |
| --- | --- |
| CC[n+]1c(/C=C/N(C)c2ccccc2)n(-c2ccccc2)c2ccc(-c3nc4ccccc4s3)cc21 | 89% |
| CCC(=O)Nc1ccc2ncnc(Nc3cccc(Br)c3)c2c1 | 104% |
| COc1cc2ncnc(Nc3ccc(O)c(Br)c3)c2cc1OC | 88% |
| O=C1NC(=O)c2c1c1c3ccccc3[nH]c1c1[nH]c3cc(Br)ccc3c21 | 67% |
| Nc1ccc2ncnc(NCCc3ccc(Oc4ccccc4)cc3)c2c1 | 90% |
| Cc1cc(Nc2nc(-c3ccccc3)nc3ccccc23)n[nH]1 | 15% |
| c1ccc(-c2n[nH]c3c2oc2ccccc23)cc1 | 60% |
| CN(C)CCCn1cc(C2=C(c3c[nH]c4ccccc34)C(=O)NC2=O)c2ccccc21 | 35% |
| Oc1c2ccccc2c2c3c(cccc13)N=N2 | 3% |
| c1ccc(-c2n[nH]cc2-c2ccnc3ccccc23)nc1 | 94% |
| CC(=O)c1ccc(N2CCOCC2)cc1O | 100% |
| CCN(CC)C(=O)c1ccc(Nc2nc(OCC3CCCCC3)c3nc[nH]c3n2)cc1 | 7% |
| Nc1nc(Nc2ccc(S(N)(=O)=O)cc2)nn1C(=S)Nc1c(F)cccc1F | -2% |
| Oc1ccc(Nc2nc(-c3ccc(Cl)cc3)cs2)cc1 | 93% |
| CNc1cc2c(Nc3cccc(Br)c3)ncnc2cn1 | 107% |
| COc1cc2ncnc(Nc3ccc(Oc4ccccc4)cc3)c2cc1OC | 106% |
| O=C(O)c1ccc2c3c1cccc3c(=O)n1c3ccccc3nc21 | 81% |
| Cc1nc2cc3nc(-c4cccs4)cnc3cc2n1C | 104% |
| N#C/C(=C(\N)Sc1ccc(N)cc1)c1ccccc1C(F)(F)F | 102% |
| COc1cc2ncnc(Nc3ccc(NC(=O)c4ccccc4)cc3)c2cc1OC | 104% |
| CC#CC(=O)Nc1cc2c(Nc3ccc(F)c(Cl)c3)ncnc2cn1 | 94% |
| Cc1nc(-c2ccccc2)c(-c2ccncc2)o1 | 95% |
| Ic1cccc(CSc2nnc(-c3ccncc3)o2)c1 | 32% |
| Cc1cncc2cccc(S(=O)(=O)N3CCCN(C(=O)CN)C[C@H]3C)c12 | 93% |
| COc1ccc(OC)c2c(=S)c3ccccc3[nH]c12 | 74% |
| Cc1cc2ncc(-c3ccccc3)nc2cc1C | 104% |
| O=C(Nc1cccc(Nc2cc(Nc3cccc(C(F)(F)F)c3)ncn2)c1)C1CC1 | 76% |
| Cc1cccc(-c2[nH]c(C(C)(C)C)nc2-c2ccc3c(c2)OCO3)n1 | 98% |
| N#CCCc1ccc2c(c1)-c1[nH]c3ccc([N+](=O)[O-])cc3c1CC(=O)N2 | -2% |

From ChEMBL document CHEMBL2218924, “A broad activity screen in support of a chemogenomic map for kinase signalling research and drug discovery” (Biochem J, 2013)
